Measured values: PubChem BioAssay (NCI)
“And” between values parts separate entries of the source, which are not always exact repeats. Identical values can stand only once. This is part of a sample that, as a whole, favours compounds with a hit. Of some 79,000 tested, about 15% had one in any assay. A number with no mark means an inactive call. The source made the active and inactive calls. No stated cut-off is given here; in the data, active means growth inhibition above about 70%; inactive means the rest.

What was measured:
[1] = NCI Yeast Anticancer Drug Screen. Data for the rad50 strain (AID 155);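 further: 0% = growth of vehicle-only cultures of the same strain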; settings: S. cerevisiae rad50 strain growth inhibition, active compounds read high
How it was run: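 Relative growth inhibition (compound vs vehicle) was measured in yeast with a defined repair-gene alteration.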

[2] = NCI Yeast Anticancer Drug Screen. Data for the sgs1 mgt1 strain (AID 161);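 further: 0% = growth of cultures given vehicle only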; settings: S. cerevisiae sgs1 mgt1 strain, active compounds read high
How it was run: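 Read-out: growth inhibition vs vehicle controls. Cells: mutant yeast strain deficient in DNA damage repair.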

[3] = NCI Yeast Anticancer Drug Screen. Data for the cln2 rad14 strain (AID 165);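 further: 0% = growth equal to vehicle treated cultures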; settings: S. cerevisiae cln2 rad14 strain, active compounds read high
How it was run: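 Each compound was tested on cln2 rad14 yeast. Inhibition of growth was calculated against vehicle-exposed controls.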

[4] = NCI Yeast Anticancer Drug Screen. Data for the bub3 strain (AID 167); settings: S. cerevisiae bub3 mutant strain, active compounds read high
How it was run: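 Screening used yeast with an engineered genetic alteration affecting cell cycle control. Compound-exposed cultures were compared with vehicle cultures, and reduced growth was taken as inhibition.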

[5] = NCI Yeast Anticancer Drug Screen. Data for the mlh1 rad18 strain (AID 175); settings: S. cerevisiae mlh1 rad18 strain growth inhibition, active compounds read high
How it was run: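 Vehicle-treated cultures served as the reference for growth inhibition in a yeast strain carrying DNA damage repair alterations exposed to each compound.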

[6] = NCI Yeast Anticancer Drug Screen. Data for the mec2-1 strain (AID 157); settings: S. cerevisiae mec2-1 strain, active compounds read high
How it was run: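 Vehicle-treated cultures served as reference for growth inhibition of compound-exposed mec2-1 yeast.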

[7] = at 5.0 µM (retest, dose inferred, filed as 0.5)
[8] = at 50.0 µM (retest, dose inferred, filed as 5.0)

| Compound | growth inhibition [1, 7] [%] | growth inhibition [1, 8] [%] | growth inhibition ([1]; at 50.0 µM) | growth inhibition [2, 7] | growth inhibition [2, 8] | growth inhibition ([2]; at 50.0 µM) | growth inhibition [3, 7] | growth inhibition [3, 8] | growth inhibition ([3]; at 50.0 µM) | growth inhibition [4, 7] | growth inhibition [4, 8] | growth inhibition ([4]; at 50.0 µM) | growth inhibition [5, 7] | growth inhibition [5, 8] | growth inhibition ([5]; at 50.0 µM) | growth inhibition ([6]; at 50.0 µM) | growth inhibition [6, 7] | growth inhibition [6, 8] |
| --- | --- | --- | --- | --- | --- | --- | --- | --- | --- | --- | --- | --- | --- | --- | --- | --- | --- | --- |
| CN(C)Cc1cc(C(C)(C)C)cc(C2CCCCC2)c1O | 2 | 58 | 66.4% | -1% | 95% (active) | 74.3% (active) | -4% | 8% | 61.7% | -6% | 40% | 71.8% (active) | 1% | 94% (active) | 92.4% (active) | – | – | – |
| CCCCCCCCCCCCCCCCCC(=O)OCCOCCO | -12 | -16 | -2.4% | -10% | -23% | -2.7% | -33% | -21% | 60.8% | -27% | -24% | -13.3% | -28% | -25% | -21.6% | – | – | – |
| CCCC(CC)c1cc(O)c(O)cc1C(CC)CCC (stereo not drawn) | 1 | 56 | 73% (active) | 9% | 29% | 43.9% | -5% | 70% (active) | 79.8% (active) | -9% | 54% | 65.8% | 6% | 62% | 77.8% (active) | – | – | – |
| NCC(=O)NC(CO)C(=O)O (stereo not drawn) | – | – | -8.05% and -12.9% and -12.8% | – | – | -12.2% and -2.65% and -3.75% | – | – | -34.1% and -5.75% and -10.1% | – | – | -24.7% and -11.4% and -3.6% | – | – | -3.35% and -12.8% and -9.4% | -10.5% and -5.1% and -4.35% | – | – |
| CCOC(=O)c1[nH]cc(C)c1-c1ccc2c(-c3ccccc3)nc3ccccc3n12 | – | – | – | 3% | 70% (active) | 60.4% | 12% | 81% (active) | 38.8% | 9% | 79% (active) | 40.6% | 12% | 73% (active) | 69% | 64.2% | 7% | 61% |
| Cc1ccc(Oc2ccc(C(=O)C(CN(C)C)CN(C)C)cc2)cc1 | – | – | – | 95% (active) | 98% (active) | 51.4% | 75% (active) | 95% (active) | 95.6% (active) | 91% (active) | 96% (active) | 96.2% (active) | 96% (active) | 96% (active) | 97.1% (active) | 98% (active) | 93% (active) | 96% (active) |
| CCCCC(O)(c1ccc2nc(NC(=O)OC)[nH]c2c1)c1cccs1 (stereo not drawn) | – | – | – | -4% | 69% | 49.5% | -15% | 10% | 36% | -8% | 41% | 35.5% | -5% | 62% | 94.5% (active) | 74.8% (active) | -4% | 62% |
| CC(C)=CCC/C(C)=C/COC(=O)Nc1ccccc1 | – | – | – | -2% | 17% | 62.3% | -40% | -5% | 61% | -2% | -1% | 52.8% | -13% | -11% | 10.9% | 18.7% | -13% | -7% |
| CC(=O)Nc1ccc2c(c1)C(S)c1ccccc1-2 (stereo not drawn) | -5 | 32 | 52% | – | – | – | -70% | 18% | 33.2% | -1% | -60% | 49.4% | -2% | 71% (active) | 37.2% | 31.7% | 9% | 27% |
| CSc1ccccc1C(=O)O | – | – | -0.25% and -1.5% and -11% | – | – | -10.4% and -1.2% and 31.2% | – | – | -32.9% and -15.8% and 17.3% | – | – | -30.5% and -6.5% and -34% | – | – | -7.45% and -1.95% and -8.9% | -1.9% and -7.55% and 25.9% | – | – |
| CSc1cc(Cl)c(C)cc1S(=O)(=O)NC(=O)Nc1ccc(Cl)cc1 | – | – | – | 24% | 97% (active) | 99.5% (active) | 45% | 97% (active) | 98.7% (active) | 35% | 98% (active) | 98.5% (active) | 29% | 99% (active) | 99.3% (active) | 99% (active) | 34% | 99% (active) |
| OCC(O)C(O)C(O)C(O)CNCC(O)C(O)C(O)C(O)CO (stereo not drawn) | – | – | 5.3% and 10.1% and 19.6% | – | – | 12.8% and 14.3% and -2.5% | – | – | -6.2% and -7.7% and -3.1% | – | – | 13% and 14.2% and 3.75% | – | – | 17.4% and 21% and 20.8% | 15% and 17.2% and 10.3% | – | – |
| C/C(=C/C(=O)/C=C/c1ccccc1)c1c(C)[nH]c2ccccc12 | – | – | – | -6% | -4% | -7.4% | 1% | -6% | 34.4% | 0% | 1% | 81.9% (active) | 4% | 16% | -0.4% | -19.1% | -17% | 3% |
